Bioassay records as filed in PubChem BioAssay.
GPR151 ag: activators of human GPR151; AID 1508602; activation, % at 11.2 µM; 650,000 tested, 1% active; PathHunter beta-arrestin GPR151 cells, luminescence; Q8TDV0; in the data active means activation above about 4.9%;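 further: 0% = median of compound wells and 100% = cells with positive control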
MITF primary: blocks human microphthalmia-associated transcription factor. AlphaScreen MITF homodimerization, bead proximity signal. inhibition, % at 2.6 µM. 650,000 tested, 0.91% active. AID 1259374; in the data active means inhibition above about 50%;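 further: 0% = vehicle wells with protein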
TEAD-YAP inh: TEAD-YAP interaction inhibition | AID 1259422 | inhibition, % at 9.12 µM | 640,000 tested, 1.4% active | HEK-TIYL cells, TEAD-Gal4/YAP UAS-luciferase luminescence; in the data active means inhibition above about 32%;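 further: 0% = median of test compound wells and 100% = reference inhibitor wells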
FBW7 activator: activators of human E3 ligase FBW7 | Q969H0 | AlphaScreen FBW7–phospho-cyclin E peptide binding, activator screen | normalized activity (activation), % at 26.1 µM | 650,000 tested, 0.13% active; in the data active means normalized activity above about 1.9%;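 further: purified mutant Fbw7 with reduced substrate affinity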
Target sequence (Q969H0 whole entry, looked up): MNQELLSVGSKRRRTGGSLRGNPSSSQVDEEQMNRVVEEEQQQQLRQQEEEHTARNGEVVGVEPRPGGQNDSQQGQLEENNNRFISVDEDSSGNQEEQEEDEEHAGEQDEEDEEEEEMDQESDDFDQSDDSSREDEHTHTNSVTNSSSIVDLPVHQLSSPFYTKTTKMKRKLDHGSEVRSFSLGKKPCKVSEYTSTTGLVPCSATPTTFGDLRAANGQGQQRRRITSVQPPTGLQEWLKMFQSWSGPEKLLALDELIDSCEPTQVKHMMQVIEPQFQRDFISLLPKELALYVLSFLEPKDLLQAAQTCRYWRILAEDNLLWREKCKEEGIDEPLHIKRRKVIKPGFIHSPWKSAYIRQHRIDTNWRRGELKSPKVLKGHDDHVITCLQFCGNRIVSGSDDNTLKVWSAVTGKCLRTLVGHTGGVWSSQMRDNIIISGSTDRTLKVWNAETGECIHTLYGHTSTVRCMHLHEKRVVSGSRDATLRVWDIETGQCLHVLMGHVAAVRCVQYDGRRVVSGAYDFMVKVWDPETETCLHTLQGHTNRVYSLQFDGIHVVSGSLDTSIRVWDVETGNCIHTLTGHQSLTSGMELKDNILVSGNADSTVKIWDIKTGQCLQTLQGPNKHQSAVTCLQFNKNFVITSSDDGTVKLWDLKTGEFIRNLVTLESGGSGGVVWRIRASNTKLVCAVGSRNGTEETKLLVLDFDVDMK
GPR151 confirm: confirmation of human GPR151 activators; shares compounds with GPR151 ag; 6,700 tested, under 10 active; GPR151 PathHunter beta-arrestin cells, luminescence, 90 min; % of EA-reagent control over plate median; activation, % at 11.2 µM;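 active means mean percent activation across replicates above the confirmation screen cutoff of 4.91%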
GPR119 counter: counter-screen for GPR151 activators: effect on human GPR119; activation, % at 11.2 µM; GPR119 PathHunter beta-arrestin cells, luminescence, 90 min; 0 = compound-well median, 100 = enzyme-acceptor control; AID 1508611; 6,700 tested, 0.3% active; shares compounds with GPR151 ag;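 active means mean percent activation in the counterscreen above 29.09%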;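 further: counterscreen on off-target GPR119 to flag nonselective hits from the GPR151 activator screen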
The depositor's hits bear a star; x = no result given; ! = not active in a repeat. Compounds with a hit are over-represented: about 3.5% of the library has one in this group of screens.

SMILES	GPR151 ag	MITF primary	TEAD-YAP inh	FBW7 activator	GPR151 confirm	GPR119 counter
COc1ccc(-c2nc(N)c3ncn(-c4ccccc4)c3n2)cn1	0	-3	-4	0	x	x
O=C(Nc1nc(-c2ccccn2)cs1)c1ccccc1[N+](=O)[O-]	5.4*	44	54*	0	0	-7
c1cc(NCCN2CCOCC2)nc(-c2ccc(N3CCOCC3)nc2)n1	6.1*	11	6	0	0	3
CC(C)C1N=C2c3ccccc3N=C(SCC(=O)NCCc3ccccc3)N2C1=O (stereo unspecified)	5.8*	-1	-6	0	0	4
CCN1CCN(c2ncn(-c3ccc(Nc4nccc(-c5cc(C#N)cc(N6CCOCC6)c5)n4)cc3)n2)CC1	0	4	3	0	x	x
CC(C)N1CCc2c(sc(NC(=O)COc3ccc(Cl)cc3)c2C(N)=O)C1	0	8	-5	0	x	x
CCN(CC)C(=O)C1CCCN(c2nc(NCCc3ccc(OC)cc3)c3ncn(C4CCCCC4)c3n2)C1 (stereo unspecified)	10*	12	-6	0	0	-2
CC(C)/C=N/NC(=O)c1ccc(C(=O)N/N=C/C(C)C)cc1	0	-9	-5	0	x	x
CCN1C(=O)c2cccc3c(N4CCOCC4)ccc(c23)C1=O	2	-11	-35	0	x	x
CC(=O)NS(=O)(=O)c1ccc(NC(=O)Nc2ccc(Cl)cc2)cc1	7.4*	0	2	0	-1	-3
C[n+]1cccc(C(=O)Nc2ccccc2)c1	5.4*	17	-1	0	-1	-8
CCOc1ccc2cc(C#N)c(SCC(=O)NC(C)(C)C)nc2c1	7.0*	-1	-2	0	0	6
O=C(NCCO)c1cccc(-c2cnc3c(Nc4cccc(C(F)(F)F)c4)nccn23)c1	-1	-10	-5	0	x	x
O=C(CCl)N1CCc2ccccc2C1	1	10	12	0	x	x
COc1cccc(N2CC(NC(=O)N3CCN(c4ccc([N+](=O)[O-])cc4)CC3)CC2=O)c1 (stereo unspecified)	12*	10	20	0	0	-3
COc1ccc(/C=N/Nc2ccc([N+](=O)[O-])cc2)c(C(=O)O)c1OC	-1	-7	-19	0	x	x
CCOc1ccc(NC(=O)c2c(NC(=O)c3ccccc3)sc3c2CCCC3)cc1	1	-7	0	0	x	x
COc1ccc(/C=C2/C(=O)ON=C2c2ccccc2)cc1	1	50	-21	0	x	x
COc1ccccc1CCN1C(=O)CCC1CCNCCOc1ccccc1 (stereo unspecified)	7.1*	-3	-16	0	0	9
CCN1C(=O)CC(N2CCC(C(=O)N3CCOCC3)CC2)C1=O (stereo unspecified)	15*	-4	1	0	1	14
COc1ccc(C2C3C(C)=NN=C3CC(C)(O)C2C(C)=O)cc1 (stereo unspecified)	6.6*	13	-1	0	2	11
Cc1cc(C(=O)Nc2sc3c(c2C#N)CCC(C)C3)cs1 (stereo unspecified)	8.3*	-1	-65	0	0	-11
Cc1nc2c(nnn2Cc2ccccc2)c(=O)n1Cc1ccccc1	10*	-4	10	0	0	5
C/C(=N\NC(=O)Cn1nnc(-c2ccccc2)n1)c1nonc1C	16*	13	1	0	-1	-14
COC(=O)CN1C(=O)S/C(=C/c2cccc([N+](=O)[O-])c2O)C1=O	5.3*	14	4	0	0	-12
SMILES	GPR151 ag	MITF primary	TEAD-YAP inh	FBW7 activator	GPR151 confirm	GPR119 counter
COCCn1c(C)cc(C2=NNC(=Nc3ccccc3)SC2)c1C	11*	-4	57*	0	1	2
Cn1cccc1C(=O)NC(=O)CSc1cccc[n+]1[O-]	4.9*	-1	-3	0	1	7
Clc1cc(NCCN2CCOCC2)ncn1	5.7*!	12	6	0	1	-4
CCN(CC)c1ccc(C(=O)Nc2nc3c(s2)C(=O)CC(C)(C)C3)cc1	5.2*	1	1	0	0	3
O=S(=O)(/C=C/c1ccccc1)N1CCCC(N2CCN(c3ccccc3)CC2)C1 (stereo unspecified)	5.6*	1	20	0	0	6
O=C(CCCCCn1c(SCc2cccc(F)c2)nc2cc3c(cc2c1=O)OCO3)NCc1ccc2c(c1)OCO2	0	9	-4	0	x	x
Cc1cc(C)n(-c2nnc(C)n2/N=C/c2ccsc2)n1	0	11	1	0	x	x
Cc1ccc(S(=O)(=O)NCC2(c3cccs3)CCOCC2)c(C)c1	7.3*	4	-1	0	1	-6
COCCCN(C(=S)Nc1cccc(Cl)c1)C(C)c1ccncc1 (stereo unspecified)	5.9*	-5	-5	0	-1	5
O=C1C=Cc2ccc(N3CCOCC3)c3cccc1c23	6.1*	13	-13	0	0	7
Cc1c(Cl)cccc1N(CC(=O)Nc1ccc(F)c(Cl)c1)S(C)(=O)=O	5.5*	-10	5	0	2	-2
COc1cc(C(=O)OCC2CC(c3ccccc3)=NO2)cc(OC)c1OC (stereo unspecified)	5.4*	3	3	0	-1	-10
COc1cc(NC(=O)C2CCCCC2)c2ncccc2c1	5.3*	5	5	0	0	6
O=C(NC1CC1)c1cccc(Nc2ccc(-n3ccnc3)cc2)c1	6.2*	7	-1	0	1	-3
C/C(=N\NC(=O)CNc1ccccc1Cl)C(C)(C)C	5.9*	-5	-9	0	-1	-4
O=C(c1ccc2c(=O)n(CCc3ccccc3)c(=S)[nH]c2c1)N1CCN(c2ccccc2)CC1	6.3*	-4	-2	0	0	13
COc1ccc(CCn2c(=S)[nH]c3cc(C(=O)N4CCC(C(N)=O)CC4)ccc3c2=O)cc1OC	6.1*	14	-3	0	-2	-4
CSc1ccc(/C=C(/C#N)c2ccc(C(=O)O)cc2)cc1	2	-6	-39	0	x	x
CN(C)c1ccc(/C=C2\N=C(c3ccccc3Cl)OC2=O)cc1	-1	-1	3	0	x	x
CCCOC(=O)c1cc(-c2ccc(Br)cc2)nc2ccccc12	-1	1	4	0	x	x
CCCCC[C@H](O)/C=C/[C@H]1C=CC(=O)[C@H]1C/C=C\CCCC(=O)O	5.8*	2	x	x	1	9
CSc1nsc(SC)c1NC(=O)OCC1CCCO1 (stereo unspecified)	6.6*	2	3	0	0	-2
Cc1ccc(OC(=O)N2CCN3C(=O)[C@@H](CO)NC(=O)[C@H]3C2)cc1	0	8	-6	0	x	x
Cc1ccc(NC(=O)c2ccc(NCc3ccc(F)cc3)c([N+](=O)[O-])c2)c(C)c1	-1	12	19	0	x	x
CC(=O)c1ccc(OCCCC(=O)NCc2ccco2)cc1	-1	8	-4	0	x	x
CC1CN(C2=NC(=O)/C(=C\c3cn[nH]c3-c3ccccc3)S2)CC(C)O1 (stereo unspecified)	5	4	0	0	x	x
